Source: PubChem BioAssay
FBW7 activator = FBW7 E3 ligase activators, primary screen, biochemical, AlphaScreen, human | AID 1259310, 2017 | normalized activity (activation), % at 26.1 µM | AlphaScreen FBW7–phospho-cyclin E peptide binding, activator screen | 0.13% of 650,000 active | F-box/WD repeat-containing protein 7 (Homo sapiens), Q969H0; in the data active means normalized activity above about 1.9%;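 further: purified mutant Fbw7 with reduced substrate affinity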
Target sequence (Q969H0 whole entry, looked up): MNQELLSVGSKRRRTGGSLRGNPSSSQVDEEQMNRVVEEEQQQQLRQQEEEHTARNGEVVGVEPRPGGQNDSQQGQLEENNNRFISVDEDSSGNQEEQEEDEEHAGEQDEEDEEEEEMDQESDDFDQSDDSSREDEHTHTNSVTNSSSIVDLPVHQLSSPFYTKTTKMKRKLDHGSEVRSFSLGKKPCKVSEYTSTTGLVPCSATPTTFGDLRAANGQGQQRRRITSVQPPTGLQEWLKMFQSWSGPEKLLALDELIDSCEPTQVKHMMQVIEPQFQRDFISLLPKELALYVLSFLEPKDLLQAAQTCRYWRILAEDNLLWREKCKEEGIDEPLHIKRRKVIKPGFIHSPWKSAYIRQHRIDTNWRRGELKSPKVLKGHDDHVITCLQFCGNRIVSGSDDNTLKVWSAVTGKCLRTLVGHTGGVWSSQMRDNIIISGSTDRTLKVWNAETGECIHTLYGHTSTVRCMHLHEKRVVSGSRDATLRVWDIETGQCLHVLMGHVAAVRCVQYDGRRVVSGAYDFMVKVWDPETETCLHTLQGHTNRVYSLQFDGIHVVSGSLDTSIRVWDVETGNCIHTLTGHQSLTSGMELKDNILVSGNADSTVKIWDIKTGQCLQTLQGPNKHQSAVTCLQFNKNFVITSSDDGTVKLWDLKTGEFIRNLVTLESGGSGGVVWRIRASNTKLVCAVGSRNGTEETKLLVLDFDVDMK
TEAD-YAP block = TEAD-YAP interaction inhibition, primary screen, TEAD-YAP interaction inhibitor project, luminescence, HEK-TIYL cells; 1.4% of 640,000 active; inhibition, % at 9.12 µM; TEAD-Gal4/YAP UAS-luciferase luminescence; AID 1259422, 2018; in the data active means inhibition above about 32%;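 further: 0% = median of test compound wells and 100% = reference inhibitor wells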
MITF inh = MITF inhibitors, primary screen, biochemical, AlphaScreen, human. Microphthalmia-associated transcription factor (Homo sapiens), O75030. AlphaScreen MITF homodimerization, bead proximity signal. inhibition, % at 2.6 µM. 0.91% of 650,000 active. AID 1259374, 2018; in the data active means inhibition above about 50%;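 further: 0% = vehicle wells with protein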
GPR151 activ = activators of human GPR151, primary screen, cell-based, PathHunter beta-arrestin, luminescence; 1% of 650,000 active; PathHunter beta-arrestin GPR151 cells; activation, % at 11.2 µM; G-protein coupled receptor 151 (Homo sapiens), Q8TDV0; in the data active means activation above about 4.9%;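 further: 0% = median of compound wells and 100% = cells with positive control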
GPR151 conf act = GPR151 activators, triplicate retest, confirmation, cell-based, PathHunter beta-arrestin, luminescence; activation, % at 11.2 µM; shares compounds with GPR151 activ; GPR151 PathHunter beta-arrestin cells, 90 min; % of EA-reagent control over plate median; AID 1508609, 2020; 6,700 tested, under 10 active;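 active means mean percent activation across replicates above the confirmation screen cutoff of 4.91%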
GPR119 counter = GPR119 activators in beta-arrestin cells, counter-screen for GPR151 activator project, cell-based, PathHunter beta-arrestin, luminescence, triplicate; 0.3% of 6,700 active; activation, % at 11.2 µM; shares compounds with GPR151 activ; 90 min; 0 = compound-well median, 100 = enzyme-acceptor control; AID 1508611, 2020;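 active means mean percent activation in the counterscreen above 29.09%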;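 further: counterscreen on off-target GPR119 to flag nonselective hits from the GPR151 activator screen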
Active calls of the source: *; . = not tested or not shown. This is a sample that favours compounds with a hit; in the whole collection about 3.4% have one here.

SMILES | FBW7 activator | TEAD-YAP block | MITF inh | GPR151 activ | GPR151 conf act | GPR119 counter
COc1ccccc1-c1nnc(NC(=O)c2ccc3c(c2)OCCO3)o1 | 0 | -33 | -11 | 0 | . | .
COc1ccccc1/C=N/NS(=O)(=O)c1ccc(C)cc1 | 0 | -1 | 8 | 0 | . | .
CCc1ccccc1NC(=O)C(Cc1ccccc1)N1C(=O)c2ccccc2C1=O (stereo unspecified) | 0 | -3 | -12 | 0 | . | .
O=C(O)CCC/C=C\C[C@H]1[C@@H](/C=C/[C@@H](O)CCc2ccccc2)[C@H](O)C[C@H]1O | . | . | 12 | -1 | . | .
COc1cc(C(=O)Nc2nnc(Cc3ccc(Cl)cc3)s2)c([N+](=O)[O-])cc1OC | 0 | 12 | -2 | 6.1* | 2 | -3
CCOC(=O)N1CCC(N(CCN(C)C)C(=S)Nc2cc(C)cc(C)c2)CC1 | 0 | -10 | -2 | 7.7* | 0 | 4
O=C(NCCO)c1cccc(N2C(=O)c3ccccc3C2=O)c1 | 0 | 3 | 1 | 7.6* | 0 | 3
CC(C)c1c(C(=O)Nc2ccccc2)c(-c2ccccc2)c(-c2ccc(F)cc2)n1CC[C@@H](O)C[C@@H](O)CC(=O)O | 0 | . | -4 | 5.2* | 0 | -15
CC1=C(C(=O)OC(C)C)C(c2ccccc2Cl)NC(=O)N1 (stereo unspecified) | 0 | -8 | 7 | 2 | . | .
CCNc1nc(C)cc(NCc2cccc(C(F)(F)F)c2)n1 | 0 | 18 | 7 | -1 | . | .
Cc1ccc(C2(O)CC3CCC(C2)N3c2cc(C)nc(N)n2)cc1 (stereo unspecified) | 0 | 8 | -19 | -1 | . | .
N#CC1=C(N)Oc2cc(N)ccc2C1c1ccc(C(F)(F)F)cc1 (stereo unspecified) | 0 | 6 | 10 | 0 | . | .
COc1ccc(OCC(=O)NNC(=O)COc2ccccc2C)cc1 | 0 | 5 | -1 | 0 | . | .
Cc1ccccc1S(=O)(=O)Cc1ccc(C(=O)N2CCCCC2)o1 | 0 | -2 | 8 | 0 | . | .
CCCOC(=O)c1ccc(Nc2c(C(=O)OCC)cnc3c(C)c(Cl)ccc23)cc1 | 0 | 4 | -2 | 2 | . | .
O=C(O)c1ccc2c(c1)C1C=CCC1C(c1ccc(F)cc1)N2 (stereo unspecified) | -1 | 0 | 30 | 2 | . | .
CC1CCCC(NC(=O)C2N(CCCN3CCCCC3)C(=O)C3C(C(=O)Nc4ccc(Cl)cc4)C4C=CC32O4)C1C (stereo unspecified) | 0 | -3 | 3 | 0 | . | .
O=C(Nc1nnc(S(=O)(=O)N2CCCCC2)s1)C12CC3CC(CC(C3)C1)C2 | 0 | -5 | 10 | 5.5* | 0 | -16
COCCCNC(=O)C1CCC(Cn2c(=O)c3sccc3n(Cc3cccc(C)c3)c2=O)CC1 (stereo unspecified) | 0 | -5 | 5 | 5.3* | 0 | -10
COC(=O)c1ccccc1NC(=O)C(C)C | 1 | 9 | -1 | 5.3* | 0 | -11
COc1cccc(-c2cc(CC(=O)NCCC3=CCCCC3)no2)c1 | 0 | -17 | -7 | 6.1* | -1 | -4
N#Cc1ccc(C(=O)Nc2ccccc2N2CCCC2)c(F)c1 | 0 | -5 | 1 | 14* | 0 | 6
COC(=O)c1ccc(COc2cc3oc(=O)c4c(c3cc2Cl)CCCC4)cc1 | 0 | -8 | -1 | 0 | . | .
C#CCOc1ccc(Cl)cc1C1C2=C(CC(C)(C)CC2=O)N(C)C2=C1C(=O)CC(C)(C)C2 | 0 | 2 | 3 | 5.1* | 1 | 10
COc1cc(OC)cc(-c2nc(=S)[nH][nH]2)c1 | 0 | 11 | -6 | 6.8* | 1 | 10
O=C(NC1CC1)c1ccc(-c2nc(NCc3nc4ccccc4[nH]3)c3ncn(-c4ccccc4)c3n2)cc1 | 1 | 73* | -1 | 5.0* | 0 | 4
COc1ccc(Cn2nnnc2CN(CCCO)Cc2cc3cc(C)ccc3[nH]c2=O)cc1 | 0 | 7 | 13 | 6.7* | -1 | -14
O=C(CNCCc1ccccc1)Nc1ccccc1N1CCCCCC1 | 0 | -9 | 25 | 3 | . | .
CC(CC(=O)Nc1ccc(F)cc1Cl)S(=O)(=O)c1ccc2c(c1)OCC(=O)N2 (stereo unspecified) | 0 | 1 | 11 | 7.7* | 0 | -9
COC(=O)c1cc(NC(=O)c2ccc(N3CC4CC(C3)c3cccc(=O)n3C4)c(NC(=O)Nc3ccccc3)c2)cc(C(=O)OC)c1 (stereo unspecified) | 0 | -12 | -2 | 6.7* | 1 | 8
